From PubChem BioAssay (Tox21)
Results filed as inconclusive are left out. Activity calls are given as the source filed them. Unless noted, calls come from the whole dose curve; as a rule, active = well fitted curve in the direction sought with a large enough effect in the repeat runs; inconclusive = weak or mixed curves; inactive = no such curve, though single readings can be large; an effect the other way counts as inactive or inconclusive.

Key:
[1] = qHTS assay to identify small molecule agonists of the peroxisome proliferator-activated receptor delta (PPARd) signaling pathway - cell viability counter screen (AID 743211); note: nearly all actives have a fitted effect of over 55% in size
How it was run: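 HEK293H PPARd-bla, 3000 cells/well; 5 h preincubation 37C/5% CO2; cpd in DMSO, 17 h 37C; B/G FRET substrate 2 h RT; CellTiter-Glo 30 min RT, luminescence.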

[2] = target: Peroxisome proliferator-activated receptor delta (Homo sapiens) (UniProt Q03181); assay: qHTS assay to identify small molecule agonists of the peroxisome proliferator-activated receptor delta (PPARd) signaling pathway (AID 743212; calls by dose curve)
How it was run: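 Beta-lactamase reporter readout: a ratiometric FRET signal from the LiveBLAzer substrate after 2 h at room temperature. Compound exposure at 37 °C in PPARδ-bla HEK293H cells driven by an upstream activator sequence.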

[3] = qHTS assay to identify small molecule antagonists of the peroxisome proliferator-activated receptor delta (PPARd) signaling pathway - cell viability counter screen (AID 743213); note: nearly all actives have a fitted effect of over 50% in size
How it was run: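 Same-well viability: cells pre-incubated 5 h, dosed with compound plus 300 nM L165041, kept 17 h at 37 C, FRET substrate 2 h RT, then CellTiter-Glo 30 min RT and luminescence.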

[4] = target: Peroxisome proliferator-activated receptor delta (Homo sapiens) (UniProt Q03181); assay: qHTS assay to identify small molecule antagonists of the peroxisome proliferator-activated receptor delta (PPARd) signaling pathway (AID 743215; active = well fitted inhibition curve with a large enough effect in the signal ratio in the repeat runs, not every such curve was filed as active; the % refers to the signal ratio;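 note: cells stimulated with agonist L165041 at 300 nM final during compound exposure; series mostly up to about 62 µM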)
How it was run: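 HEK293H GeneBLAzer PPARd UAS-bla reporter cells; cpd + L165041 300 nM final, 17 h 37 C; LiveBLAzer B/G FRET substrate 2 h RT; fluorescence intensity read-out. Antagonist mode.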

[5] = qHTS assay to identify small molecule agonists of the farnesoid-X-receptor (FXR) signaling pathway - cell viability counter screen (AID 743218); note: nearly all actives have a fitted effect of over 45% in size
How it was run: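 Luminescence from CellTiter-Glo, read after 30 min at RT, reports viability of GeneBLAzer FXR-UAS-bla HEK 293T cells treated 16 h with compounds in the wells used for the beta-lactamase reporter.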

[6] = qHTS assay to identify small molecule antagonists of the farnesoid-X-receptor (FXR) signaling pathway - cell viability counter screen (AID 743221; active = well fitted cell-killing curve with a large enough effect in the repeat runs, not every such curve was filed as active; note: nearly all actives have a fitted effect of over 50% in size)
How it was run: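 Luminescence from CellTiter-Glo measures cytotoxicity in GeneBLAzer FXR-UAS-bla HEK 293T cells. Cells were exposed to compounds with 50 uM chenodeoxycholic acid (final) for 16 h at 37 C, in wells also used for the reporter readout.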

[7] = target: Vitamin D3 receptor (Homo sapiens) (UniProt P11473); assay: qHTS assay to identify small molecule agonists of the vitamin D receptor (VDR) signaling pathway (AID 743222; calls by dose curve)
How it was run: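 Beta-lactamase reporter readout (LiveBLAzer B/G FRET, 2 h RT) in VDR-bla cells after 16 h compound treatment at 37C, 5% CO2; cells pre-incubated 4 h before pin transfer of DMSO solutions.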

[8] = target: Vitamin D3 receptor (Homo sapiens) (UniProt P11473); assay: qHTS assay to identify small molecule antagonists of the vitamin D receptor (VDR) signaling pathway (AID 743223; active = well fitted inhibition curve with a large enough effect in the signal ratio in the repeat runs, not every such curve was filed as active; the % refers to the signal ratio)
How it was run: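 Antagonist mode uses 1alpha,25-dihydroxyvitamin D3 at 3 nM final as stimulus. VDR-bla cells receive compounds in DMSO, incubate 16 h at 37C, then a beta-lactamase FRET substrate for 2 h at room temperature before fluorescence measurement.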

[9] = target: Bile acid receptor (Homo sapiens) (UniProt Q96RI1); assay: qHTS assay to identify small molecule antagonists of the farnesoid-X-receptor (FXR) signaling pathway (AID 743217; active = well fitted inhibition curve with a large enough effect in the signal ratio in the repeat runs, not every such curve was filed as active; the % refers to the signal ratio)
How it was run: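 Read-out: beta-lactamase FRET fluorescence (LiveBLAzer B/G substrate, 2 h, room temperature) in GeneBLAzer FXR-UAS-bla HEK 293T cells. Compounds were co-dosed with 50 uM chenodeoxycholic acid (final) and incubated 16 h at 37 °C.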

[10] = target: Bile acid receptor (Homo sapiens) (UniProt Q96RI1); assay: qHTS assay to identify small molecule agonists of the farnesoid-X-receptor (FXR) signaling pathway (AID 743220; active = well fitted activation curve with a large enough effect in the signal ratio in the repeat runs, not every such curve was filed as active; the % refers to the signal ratio)
How it was run: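 FXR-UAS-bla HEK 293T cells carrying a UAS-driven beta-lactamase reporter were plated for 5 h at 37C/5% CO2, then exposed to DMSO-dissolved Tox21 10K compounds for 16 h at 37C. A LiveBLAzer B/G FRET substrate was loaded for 2 h at room temperature before fluorescence reading.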
% is set by controls: 0 for no effect and ±100 for the full control effect.

Peroxisome proliferator-activated receptor delta (Homo sapiens), sequence (Q03181 whole entry, looked up): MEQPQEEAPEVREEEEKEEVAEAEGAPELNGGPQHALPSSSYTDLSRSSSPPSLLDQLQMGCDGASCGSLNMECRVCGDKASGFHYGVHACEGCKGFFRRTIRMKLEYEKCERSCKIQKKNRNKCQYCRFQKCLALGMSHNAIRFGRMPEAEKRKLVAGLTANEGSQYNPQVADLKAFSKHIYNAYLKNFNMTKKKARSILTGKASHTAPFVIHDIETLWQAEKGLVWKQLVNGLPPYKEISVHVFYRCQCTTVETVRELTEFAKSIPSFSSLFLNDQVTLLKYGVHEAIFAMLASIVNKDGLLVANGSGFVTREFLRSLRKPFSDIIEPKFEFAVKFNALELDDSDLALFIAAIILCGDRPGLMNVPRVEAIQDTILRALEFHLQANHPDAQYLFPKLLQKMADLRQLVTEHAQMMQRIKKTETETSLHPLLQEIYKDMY
Vitamin D3 receptor (Homo sapiens), sequence (P11473 whole entry, looked up): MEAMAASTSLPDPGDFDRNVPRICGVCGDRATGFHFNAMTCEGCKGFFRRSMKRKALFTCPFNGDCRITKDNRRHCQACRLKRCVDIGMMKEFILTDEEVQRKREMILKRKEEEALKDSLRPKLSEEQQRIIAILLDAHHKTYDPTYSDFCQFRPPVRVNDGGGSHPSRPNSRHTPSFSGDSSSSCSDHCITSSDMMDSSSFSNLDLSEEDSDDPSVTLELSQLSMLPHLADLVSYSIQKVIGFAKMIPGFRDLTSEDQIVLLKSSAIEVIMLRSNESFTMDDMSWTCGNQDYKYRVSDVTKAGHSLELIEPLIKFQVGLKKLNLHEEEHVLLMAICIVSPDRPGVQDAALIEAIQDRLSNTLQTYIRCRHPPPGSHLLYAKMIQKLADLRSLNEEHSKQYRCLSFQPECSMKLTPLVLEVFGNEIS
Bile acid receptor (Homo sapiens), sequence (Q96RI1 whole entry, looked up): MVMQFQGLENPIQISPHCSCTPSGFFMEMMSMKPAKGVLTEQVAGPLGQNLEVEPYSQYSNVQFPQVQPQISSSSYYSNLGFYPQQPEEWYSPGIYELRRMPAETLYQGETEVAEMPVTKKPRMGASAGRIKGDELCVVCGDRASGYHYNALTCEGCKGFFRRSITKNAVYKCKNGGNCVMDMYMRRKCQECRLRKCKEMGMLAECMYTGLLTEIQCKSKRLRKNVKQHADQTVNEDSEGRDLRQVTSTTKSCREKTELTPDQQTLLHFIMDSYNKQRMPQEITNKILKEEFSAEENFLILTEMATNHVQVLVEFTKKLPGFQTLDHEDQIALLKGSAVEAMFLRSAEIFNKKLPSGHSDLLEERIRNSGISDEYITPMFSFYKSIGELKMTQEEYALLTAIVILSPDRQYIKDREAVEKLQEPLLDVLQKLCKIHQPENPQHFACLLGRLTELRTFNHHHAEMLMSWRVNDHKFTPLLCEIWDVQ

Nc1cccc(S(=O)(=O)O)c1
inactive: Potency [1] | outcome [2] | Potency [3] | outcome [4] | Potency [5] | outcome [6] | outcome [7]

C=C(C)C(=O)OCCOP(=O)(O)O
inactive: Potency [1] | outcome [2] | Potency [3] | outcome [4] | Potency [5] | outcome [6]

Cc1ccc([N+](=O)[O-])c(N)c1
inactive: Potency [1] | outcome [2] | Potency [3] | outcome [4] | Potency [5] | outcome [6] | outcome [7] | outcome [8]

CN1CCN(c2c(F)cc3c(=O)c(C(=O)O)cn(CCF)c3c2F)CC1
inactive: Potency [1] | outcome [2] | Potency [3] | outcome [4] | Potency [5] | outcome [6] | outcome [7] | outcome [8]

O=C(O)C(=O)Cc1c[nH]c2ccccc12
inactive: Potency [1] | outcome [2] | Potency [3] | outcome [4] | Potency [5] | outcome [7]

CCN(CC)CCNC(=O)COc1ccc(Cl)cc1
inactive: Potency [1] | outcome [2] | Potency [3] | outcome [4] | Potency [5] | outcome [6]

CCCCCCCCCC#N
inactive: Potency [1] | outcome [2] | Potency [3] | outcome [4] | Potency [5] | outcome [6] | outcome [7]

Cc1c(N)cccc1N
inactive: Potency [1] | outcome [2] | Potency [3] | outcome [4] | Potency [5] | outcome [6] | outcome [7] | outcome [8]

CC(C)Nc1nc(N)nc(Cl)n1
inactive: Potency [1] | outcome [2] | Potency [3] | outcome [4] | Potency [5] | outcome [6] | outcome [7] | outcome [8]

CC(C)(CO)[C@@H](O)C(=O)NCCC(=O)O
inactive: Potency [1] | outcome [2] | Potency [3] | outcome [4] | Potency [5] | outcome [6] | outcome [7] | outcome [8]

Cc1cccc(C)c1NC(=O)CN1CCCCCC1
inactive: Potency [1] | outcome [2] | Potency [3] | outcome [4] | Potency [5] | outcome [6] | outcome [7] | outcome [8]

OCCN1CCN(CCO)CC1
inactive: Potency [1] | outcome [2] | Potency [3] | outcome [4] | Potency [5] | outcome [6] | outcome [7] | outcome [8]

CN(C)Cc1ccccc1
inactive: Potency [1] | outcome [2] | Potency [3] | outcome [4] | Potency [5] | outcome [6] | outcome [7] | outcome [8]

O=C(CC(=O)C(F)(F)F)c1ccccc1
inactive: Potency [1] | outcome [2] | Potency [3] | outcome [4] | Potency [5] | outcome [6] | outcome [7] | outcome [8]

NC(Cc1ccc(F)cc1)C(=O)O (stereo not drawn)
inactive: activity change, negative = cytotoxicity [1] -0.221% [at 5.95 µM] | activation [2] 5.3% [at 5.95 µM] | viability change, negative = cytotoxic [3] 5.29% [at 6.26 µM] | ratio activity, negative = inhibition [4] 5.05% [at 6.26 µM] | viability change, negative = cytotoxic [5] 4.49% [at 5.95 µM] | activity change, negative = cytotoxicity [6] -10% [at 5.95 µM] | activity change, negative = inhibition [8] 0.285% [at 6.95 µM]

CCOC(=O)c1ccccc1O
inactive: Potency [1] | outcome [2] | Potency [3] | outcome [4] | Potency [5] | outcome [6] | outcome [7] | outcome [8]

C=Cc1ccccc1
inactive: Potency [1] | outcome [2] | Potency [3] | outcome [4] | Potency [5] | outcome [6] | outcome [7] | outcome [8]

O=C1CCCc2ccccc21
inactive: Potency [1] | outcome [2] | Potency [3] | outcome [4] | Potency [5] | outcome [6] | outcome [7] | outcome [8]

CC(C)S
inactive: Potency [1] | outcome [2] | Potency [3] | outcome [4] | Potency [5] | outcome [6] | outcome [7]

CCN[C@H]1CN(CCCOC)S(=O)(=O)c2sc(S(N)(=O)=O)cc21
inactive: Potency [1] | outcome [2] | Potency [3] | outcome [4] | Potency [5] | outcome [6] | outcome [7] | outcome [8]

CCOC(=O)NCCC[Si](OCC)(OCC)OCC
inactive: Potency [1] | outcome [2] | Potency [3] | outcome [4] | Potency [5] | outcome [6] | outcome [7]

C[C@]12CCC(=O)C=C1CC[C@@H]1[C@@H]2CC[C@@]2(C)[C@H]1CC[C@]2(O)C(=O)CO
inactive: Potency [1] | outcome [2] | Potency [3] | outcome [4] | Potency [5] | outcome [6] | outcome [7] | outcome [8]

O=C1CCCCC1C1CCCCC1 (stereo not drawn)
inactive: Potency [1] | outcome [2] | Potency [3] | outcome [4] | Potency [5] | outcome [6] | outcome [7] | outcome [8]

CC(Oc1c(Cl)cccc1Cl)C1=NCCN1 (stereo not drawn)
inactive: Potency [1] | outcome [2] | Potency [3] | outcome [4] | Potency [5] | outcome [6] | outcome [7] | outcome [8]

O=S(=O)(O)C(F)(F)F
inactive: Potency [1] | outcome [2] | Potency [3] | outcome [4] | Potency [5] | outcome [6] | outcome [7] | outcome [8]

CCOC(=O)[C@H](CCc1ccccc1)N[C@@H](C)C(=O)N1Cc2cc(OC)c(OC)cc2C[C@H]1C(=O)O
inactive: Potency [1] | outcome [2] | Potency [3] | outcome [4] | Potency [5] | outcome [6] | outcome [7] | outcome [8]

CN1CCC[C@@H]1Cc1c[nH]c2ccc(CCS(=O)(=O)c3ccccc3)cc12
inactive: Potency [1] | outcome [2] | Potency [3] | outcome [4] | Potency [5] | outcome [6] | outcome [7] | outcome [8]

CCOC(=O)c1cc(=O)c2c(OCC(COc3cccc4oc(C(=O)OCC)cc(=O)c34)OC(=O)[C@@H](N)CCCCN)cccc2o1
inactive: Potency [1] | outcome [2] | Potency [3] | outcome [9] | Potency [5] | outcome [10] | outcome [6] | outcome [7] | outcome [8]

CCCS(=O)c1ccc2nc(NC(=O)OC)[nH]c2c1 (stereo not drawn)
inactive: Potency [1] | outcome [2] | Potency [3] | Potency [5] | outcome [10] | outcome [6] | outcome [7]

CC(C)=CCC[C@](C)(O)[C@@H]1CC=C(C)CC1
inactive: Potency [1] | outcome [2] | Potency [3] | Potency [5] | outcome [7]

CN(C)CCOc1ccccc1Cc1ccccc1
inactive: Potency [1] | outcome [2] | Potency [3] | outcome [4] | Potency [5] | outcome [8]

CCCCCCCCCCCCCCCCOP(=O)([O-])OCC[N+](C)(C)C
inactive: Potency [1] | outcome [2] | outcome [4] | outcome [6] | outcome [8]

CCCN(CCC)C(=O)C(CCC(=O)O)NC(=O)c1ccccc1 (stereo not drawn)
inactive: Potency [1] | outcome [2] | Potency [3] | outcome [4] | Potency [5] | outcome [7]
